{
  "source": "PubChem BioAssay (Tox21)",
  "note": "Records with an inconclusive call do not appear. A call without a number means that no potency is given here. A number with no mark means an inactive call. Calls of active or inactive are those of the source. Calls come from the whole dose curve; as a rule, active = well fitted inhibition curve with a large enough effect in the repeat runs; inconclusive = weak or mixed curves; inactive = no such curve, though single readings can be large or run the other way. Potency is the fitted concentration of half-maximal effect.",
  "data": [
    {"target": "Cytochrome P450 3A4 (Homo sapiens) (UniProt P08684)", "sequence (P08684 whole entry, looked up)": "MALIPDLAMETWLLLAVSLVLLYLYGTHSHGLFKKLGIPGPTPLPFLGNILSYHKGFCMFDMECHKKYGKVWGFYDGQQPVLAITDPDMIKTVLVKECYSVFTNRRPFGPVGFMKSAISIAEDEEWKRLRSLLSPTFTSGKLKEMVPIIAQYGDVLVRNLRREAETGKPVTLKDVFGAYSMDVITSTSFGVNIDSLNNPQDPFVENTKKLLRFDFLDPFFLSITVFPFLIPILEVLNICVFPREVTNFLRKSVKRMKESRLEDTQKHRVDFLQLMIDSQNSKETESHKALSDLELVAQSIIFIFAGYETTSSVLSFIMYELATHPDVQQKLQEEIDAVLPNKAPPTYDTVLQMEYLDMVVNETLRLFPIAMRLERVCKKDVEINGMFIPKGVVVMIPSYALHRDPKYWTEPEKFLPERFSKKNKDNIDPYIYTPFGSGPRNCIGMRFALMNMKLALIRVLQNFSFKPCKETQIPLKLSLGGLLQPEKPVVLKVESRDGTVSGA", "assay": "Cytochrome P450 Family 3 Subfamily A Member 4 (CYP3A4) small molecule antagonists: luciferase reporter qHTS assay (AID 1671201); note: nearly all actives have a fitted effect of over 50% in size", "conditions": "P450-Glo CYP3A4 enzyme, luciferin luminescence, 1 h; series mostly up to 115 µM", "description": "National Center for Advancing Translational Sciences [NCATS]\nU.S. Environmental Protection Agency [EPA]\nNational Institutes of Environmental Health Sciences [NIEHS]\nNational Toxicology Program [NTP]\nU.S. Food and Drug Administration [FDA]\nCytochrome P450 (CYP) enzymes are membrane-bound hemeproteins that play a key role in metabolism of drugs and xenobiotics. Evaluation of the effect of chemicals on CYP isozymes is useful to minimize the adverse drug reactions and toxicities in drug development process. Tox21 chemicals were tested for their effect on CYP enzyme activities by using P450-Glo (TM) screening systems (Promega Corporation, Madison, WI). These systems provide a luminescent method containing proluciferin substrates and are converted to luciferin products by CYP isozymes. The luciferin products formed are detected with a luciferin detection reagent, and the amount of light produced is proportional to CYP activity. P450-Glo (TM) CYP3A4 screening system (Catalog. No. V9910) was used to detect the compounds that interfere in CYP3A4 activity. The positive control compound used for CYP3A4 assay is ketoconazole (Sigma-Aldrich, St. Louis, MO).\nTox21 Assay Protocol Summary:\nTwo ul of enzyme-substrate mix was dispensed into medium binding white/solid 1536-well plates (Greiner Bio-One North America Inc., Monroe, NC) using a BioRaptr Flying Reagent Dispenser (FRD, Beckman Coulter, Brea, CA). Compounds dissolved in DMSO and positive control (ketoconazole) were transferred to the assay plates at 23 nl using a Pintool station (Wako, San Diego, CA). The assay plates were incubated at room temperature for 10 min. Then 2 ul of NADPH regeneration solution was added to each well of the assay plates using an FRD and incubated at room temperature for 1 h. The reaction was stopped by adding 4 ul of detection reagent using an FRD and after 20 min incubation at room temperature the luminescence signal was measured using a ViewLux plate reader (Perkin Elmer, Shelton, CT). Data were expressed as relative luminescence units.", "values": [
      {"smiles": "C[C@H](CCC(=O)O)[C@H]1CC[C@H]2[C@@H]3[C@H](O)C[C@@H]4C[C@H](O)CC[C@]4(C)[C@H]3CC[C@]12C", "Potency": "inactive"},
      {"smiles": "Nc1ccc(C(=O)Nc2ccccc2N)cc1", "Potency": "inactive"},
      {"smiles": "SC1CCCC1", "Potency": "inactive"},
      {"smiles": "NCc1ccccc1", "Potency": "inactive"},
      {"smiles": "S=C(S)NCCNC(=S)S", "Potency": "inactive"},
      {"smiles": "O=C(O)Cc1sc(-c2ccccc2)nc1-c1ccc(Cl)cc1", "Potency": "inactive"},
      {"smiles": "O=C(/C=C/c1ccc(O)c(O)c1)O[C@@H]1C[C@](O)(C(=O)O)C[C@@H](O)[C@H]1O", "Potency": "inactive"},
      {"smiles": "CC(=O)Nc1ccc(/C=N/NC(N)=S)cc1", "Potency": "inactive"},
      {"smiles": "CCOC(=S)SSC(=S)OCC", "Potency": "inactive"},
      {"smiles": "Nc1cnn([C@@H]2O[C@H](CO)[C@@H](O)[C@H]2O)c(=O)n1", "Potency": "inactive"},
      {"smiles": "Cc1ccc(C(N)=O)cc1N", "Potency": "inactive"},
      {"smiles": "ClC(Cl)(Cl)c1ccc(C(Cl)(Cl)Cl)cc1", "Potency": "inactive"},
      {"smiles": "CC(C)CCCCCCOC(=O)c1ccc(C(=O)OCCCCCCC(C)C)c(C(=O)OCCCCCCC(C)C)c1", "Potency": "inactive"},
      {"smiles": "O=C(O)c1cn(C2CC2)c2cc(Cl)c(F)cc2c1=O", "Potency": "inactive"},
      {"smiles": "CCCCCCCCN(C)C", "Potency": "inactive"},
      {"smiles": "Oc1ccc2c(c1)OCO2", "Potency": "22.3 µM (active)"},
      {"smiles": "C=CCCCCCC", "Potency": "inactive"},
      {"smiles": "CCCCCCCCCCCCCCC1CO1", "note": "(stereo not given)", "Potency": "inactive"},
      {"smiles": "NC[C@H]1O[C@H](O[C@H]2[C@H](O)[C@@H](O[C@H]3O[C@H](CO)[C@@H](O)[C@H](N)[C@H]3O)[C@H](N)C[C@@H]2N)[C@H](O)[C@@H](O)[C@@H]1O", "activity change, negative = inhibition": "8.95% [at 10.5 µM]"},
      {"smiles": "CCCCCc1ccc(N)cc1", "Potency": "31.7 µM (active)"},
      {"smiles": "COC(Cc1ccccc1)OC", "Potency": "inactive"},
      {"smiles": "CC(=O)OCCc1ccccc1", "Potency": "inactive"},
      {"smiles": "CC(=O)N(O)CCCCCNC(=O)CCC(=O)N(O)CCCCCNC(=O)CCC(=O)N(O)CCCCCN", "Potency": "inactive"},
      {"smiles": "CC(C)(C)c1cc(CO)cc(C(C)(C)C)c1O", "Potency": "36.3 µM (active)"},
      {"smiles": "Cc1ccc(C(C)c2ccc(C)c(C)c2)cc1C", "Potency": "inactive"},
      {"smiles": "CCCCOCCOCCOCCOCCO", "Potency": "inactive"},
      {"smiles": "COc1ccc(OC)c(OC)c1", "Potency": "inactive"},
      {"smiles": "CCCCOC(=O)/C=C\\C(=O)OCCCC", "Potency": "inactive"},
      {"smiles": "NCCCOCCOCCOCCCN", "Potency": "inactive"},
      {"smiles": "COC(=O)C(C)=O", "Potency": "inactive"},
      {"smiles": "CN(C)CC[C@@H](c1ccc(Br)cc1)c1ccccn1", "Potency": "inactive"},
      {"smiles": "CC[C@H](C)[C@@H](C(=O)O)n1sc2ccccc2c1=O", "Potency": "inactive"},
      {"smiles": "CCCCOc1cc(C(=O)OCCN(CC)CC)ccc1N", "Potency": "inactive"},
      {"smiles": "CCc1nn(C2CCCCC2)c2cc(C3(C#N)CCC(C(=O)O)CC3)ccc12", "note": "(stereo not given)", "Potency": "inactive"},
      {"smiles": "Cc1ccc(C)o1", "Potency": "inactive"},
      {"smiles": "CCCCC(CC)COCCCN", "note": "(stereo not given)", "Potency": "9.92 µM (active)"},
      {"smiles": "O=C=NC1CCC(CC2CCC(N=C=O)CC2)CC1", "note": "(stereo not given)", "Potency": "3.99 µM (active)"},
      {"smiles": "CCCc1ccccc1", "Potency": "inactive"},
      {"smiles": "N=C(N=C(N)N)N1CCOCC1", "Potency": "inactive"},
      {"smiles": "CN1CCC(=C2c3ccccc3C=Cc3ccccc32)CC1", "Potency": "inactive"}
    ]}
  ]
}
